The values that follow come from PubChem BioAssay AID1845224 (National Center for Advancing Translational Sciences (NCATS), 2023).

Results filed as inconclusive are left out. Activity calls are given as the source filed them. The call rests on the fitted dose curve; in most records, active means well fitted curve in the direction sought with a large enough effect; inconclusive means small, poorly fitted or top-dose-only effect, or another doubt; inactive means no such curve, though single readings can be large or run the other way.

This assay deals with NanoLuc luciferase (engineered Oplophorus gracilirostris luciferase). The experiment in a line: Confirmatory Nanoluciferase (NLuc) qHTS assay for identification of artifact compounds. Further: % of control where 0% means no effect. The note with it: secreted NLuc in S16 cell medium, luminescence, 5 min; series mostly up to 39 µM; activity change, negative = inhibition: at the top concentration. The gist of the method:
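Compounds were preincubated 15 min at room temperature with diluted secreted NanoLuc from S16 cell medium, then read by luminescence 5 min after Nano-Glo substrate. Percent inhibition versus DMSO and no-enzyme controls fitted by 4-parameter Hill curve.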
On to `CCOC(=O)c1cccc(NC(=O)c2ccc3snnc3c2)c1`, for which the “activity change, negative = inhibition” value was -2.68% (inactive).

Regarding `Cc1ccc(C(=O)Nc2onc3c2CCCC3)cc1`, the “activity change, negative = inhibition” value was -8.25% (inactive). The value for `Cc1cc(NC(=O)Nc2cccc(-c3ccncc3)n2)ccc1Cl` was -2.7% (inactive); that for `COc1ccc(CC(=O)Nc2nc3c(s2)CCCC3)cc1` was -7.35% (inactive); that for `Clc1ccc(CNc2cc(-c3ccc4c(c3)OCO4)ncn2)cc1` was -8.75% (inactive). `COc1ccccc1Oc1coc2cc(O)ccc2c1=O`: the “activity change, negative = inhibition” value was -4.28% (inactive). For the compound `COc1ccccc1N1CCN(S(=O)(=O)c2c(C)nc3sc(C)c(C)n3c2=O)CC1`, the “activity change, negative = inhibition” value was -6.1% (inactive). Then `Oc1ccc(C2(c3ccc(O)cc3)CC3CC2C2CCCC32)cc1` (stereo unspecified), with 0.368% [at 75.8 µM] (inactive). The value for `CCc1cccc(C)c1NC(=O)Cn1c(=O)n(-c2ccc(C)cc2)c(=O)c2c1cnn2C` was -0.148% (inactive); that for `O=C(Nc1ccc(Br)cc1)c1cccc(C(=O)Nc2ccc(Br)cc2)c1` was -2.91% (inactive). Take `C[C@@H]1C[C@H]2[C@@H]3CCC4=CC(=O)C=C[C@]4(C)[C@@]3(F)[C@@H](O)C[C@]2(C)[C@@]1(O)C(=O)CO`: the “activity change, negative = inhibition” value is -0.23% (inactive).

Take `Cc1ccc(CNCc2cn[nH]c2-c2ccc(C)cc2)cc1`: the “activity change, negative = inhibition” value is -0.831% (inactive). For the compound `Cc1cc(C)cc(-n2c(SCC(=O)N3CCCCCC3)nc3c([nH]c4ccccc43)c2=O)c1`, the “activity change, negative = inhibition” value is -4.09% (inactive). The value for `OC[C@H]1O[C@@H](O[C@@H]2OC=C[C@H]3[C@H](O)[C@@H]4O[C@]4(CO)[C@@H]23)[C@H](O)[C@@H](O)[C@@H]1O` was 3.73% (inactive); that for `Cc1nc2nc(CNC(=O)OC(C)(C)C)nn2c(C)c1CCC(=O)NCc1ccccc1Cl` was 4.97% (inactive).

On to `Cc1ccc2[nH]c(CSc3nnc(C)s3)cc(=O)c2c1`, for which the “activity change, negative = inhibition” value was -2.56% (inactive).

In the case of `COc1ccc(CCNC(=O)Cn2cc(C(=O)c3ccc(F)cc3)c(=O)c3ccc(C)nc32)cc1OC`, the “activity change, negative = inhibition” value was -3.94% (inactive). The value for `CCOc1ccccc1NC(=O)Cn1c(=O)n(CCCC(=O)NCc2ccc(C)cc2)c(=O)c2ccccc21` was -7.35% (inactive); that for `O=C(OCc1ccccc1)c1ccccc1O` was 0.921% (inactive). The value for `C[C@H](CCC(=O)O)[C@H]1CC[C@H]2[C@@H]3CC[C@@H]4C[C@H](O)CC[C@]4(C)[C@H]3CC[C@]12C` was -1.22% [at 78.4 µM] (inactive). For `Cc1cc2oc(=O)cc(C)c2c2occ(-c3ccc(Cl)cc3)c12`, the “activity change, negative = inhibition” value is -1.13% (inactive). The value for `COC(=O)c1scc(-c2ccc(C)cc2)c1S(=O)(=O)Nc1cc(Cl)ccc1C` was -2.44% (inactive); that for `COc1ccc(Cn2c(CCC(=O)Nc3cc(C)cc(C)c3)nc3cccnc32)cc1` was -16.6% (inactive). The value for `COC(=O)CCC(C)C1CCC2C3CC[C@H]4CC(O)CC[C@@]4(C)C3CC(O)[C@]12C` (stereo partly specified) was -8.16% (inactive); that for `Cc1ccc(-c2nnc(Nc3cccc(Br)c3)c3ccccc23)cc1S(=O)(=O)N1CCCCC1` was -0.839% (inactive).

Take `Cc1ccc(NC(=O)c2ccc(Br)cc2)c(C(=O)c2ccccc2)c1`: the “activity change, negative = inhibition” value was -3.05% (inactive).

As to `Oc1ccc(-c2csc(-c3ccc(F)cc3)n2)c(O)c1`, the “activity change, negative = inhibition” value is -9.63% (inactive).

Turning to `COc1ccc(CNC(=O)CCc2c(C)nc3c4cccnc4nn3c2C)cc1`, the “activity change, negative = inhibition” value is -5.25% (inactive). The value for `CC(C)(O)C1CC[C@@]2(C)C3CCC4[C@@]5(C)CCCC(C)(C)C5C(O)C[C@]4(C)[C@]3(C)CC[C@@H]12` (stereo partly specified) was 0.282% (inactive); that for `CCOC(=O)c1c(C)[nH]c(C)c1S(=O)(=O)N1CCC(C(=O)N2CCN(c3ccccc3)CC2)CC1` was -10.8% (inactive). Then `CCCCn1c(SCC(=O)Nc2ccc(F)cc2)nc2c(sc3ccccc32)c1=O`, with -15.2% (inactive).
